Inconclusive results are not listed. The source made the active and inactive calls. Rule for the calls: active = hit-call score of the fitted dose curve at least 0.9, where 1 is the maximum; inconclusive = response in the unintended direction; inactive = score below 0.9.

Sequence of Bile acid receptor (Homo sapiens) (Q96RI1 whole entry, looked up, the tested form may be a part): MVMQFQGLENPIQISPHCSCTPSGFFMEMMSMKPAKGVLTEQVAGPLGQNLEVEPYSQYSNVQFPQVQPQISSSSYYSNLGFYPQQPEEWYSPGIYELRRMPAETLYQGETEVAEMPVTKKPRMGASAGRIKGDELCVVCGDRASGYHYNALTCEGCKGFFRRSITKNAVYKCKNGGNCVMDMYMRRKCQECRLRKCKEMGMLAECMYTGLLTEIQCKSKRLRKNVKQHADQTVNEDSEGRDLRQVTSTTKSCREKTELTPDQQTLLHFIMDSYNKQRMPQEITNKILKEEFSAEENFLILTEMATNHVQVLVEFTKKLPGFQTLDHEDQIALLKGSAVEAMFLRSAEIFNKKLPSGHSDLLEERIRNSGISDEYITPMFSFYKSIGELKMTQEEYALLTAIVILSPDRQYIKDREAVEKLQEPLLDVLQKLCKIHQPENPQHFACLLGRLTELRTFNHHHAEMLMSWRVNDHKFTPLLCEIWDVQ

The assay concerns the target Bile acid receptor (Homo sapiens) (UniProt Q96RI1). Description: OT_FXR_FXRSRC1_1440: Odyssey Thera (OT) 24-hour HEK293T Protein-Complementation Assay for Farnesoid X receptor/SRC-1 Co-activator (AID 2283384). As for the experimental part: OT_FXR_FXRSRC1_1440 is a cell-based assay that uses HEK293T, a human kidney cell line, with measurements taken at 24 hours after chemical dosing in a 384-well plate.OT_FXR_FXRSRC1_1440 is one of one assay component(s) measured or calculated from the OT_FXR_FXRSRC1_1440 assay. It is designed to make measurements of protein fragment complementation, a form of binding reporter, as detected with fluorescence intensity signals by Protein-fragment Complementation technology.Data from the assay component OT_FXR_FXRSRC1_1440 was analyzed into 1 assay endpoint. This assay endpoint, OT_FXR_FXRSRC1_1440, was analyzed in the positive analysis fitting direction relative to DMSO as the negative control and baseline of activity. Using a type of binding reporter, measures of receptor for gain-of-signal activity can be used to understand the binding at the pathway-level as they relate to the gene NR1H4. Furthermore, this assay endpoint can be referred to as a primary readout, because the performed assay has only produced 1 assay endpoint. To generalize the intended target to other relatable targets, this assay endpoint is annotated to the nuclear receptor intended target family, where the subfamily is non-steroidal.
Protein-fragment complementation assay, or PCA, is a method for the identification and quantification of protein-protein interactions. In the PCA, the proteins of interest ("bait" and "prey") are each covalently linked to fragments of a third protein (e.g. DHFR, which acts as a "reporter"). Interaction between the bait and the prey proteins brings the fragments of the reporter protein in close proximity to allow them to form a functional reporter protein whose activity can be measured.
For the compound `CN(C)C(=O)NC1(c2ccccc2)CCN(CC[C@@]2(c3ccc(F)c(F)c3)CN(C(=O)c3ccccc3)CCO2)CC1`, the call was inactive.
Consider `CSc1ccc(Oc2ccc(S(N)(=O)=O)cc2CN(C)C)cc1C`, for which the AC50 (as a rule, the midpoint of the concentration-response curve, whichever way the signal moves) is 26.5 µM (active).
Take `O=C(NS(=O)(=O)/C=C/c1cccs1)c1ccc(F)cc1Br`: the AC50 is 1.72 µM (active).
Turning to `CCCCc1nc2cccnc2n1Cc1ccc(-c2ccccc2-c2nnn[nH]2)cc1`, the AC50 is 78.2 µM (active).
`Cc1cc(SC2=C(O)C[C@@](CCc3ccc(N)cc3)(C(C)C)OC2=O)c(C(C)(C)C)cc1CO`: the result was inactive.
As to `c1ccc2occc2c1`, the compound was classed as inactive.
As to `O=C(O)c1cccnc1`, the compound was called inactive.
The same measure, in the same setting: as for `COC(=O)CCC(=O)OC`, the entry is “inactive”; as for `NC(=Nc1ccccc1)Nc1ccccc1`, “inactive”; as for `O=C1c2c(O)cccc2Cc2cccc(O)c21`, “inactive”.
For `COC(=O)CCCC(=O)OC`, the result was inactive.
`CCc1nc(N)nc(N)c1-c1ccc(Cl)cc1`: the outcome was inactive.
As for `CN(C)CCCN(C)CCCN(C)C`, the compound was classed as inactive.
As to `Nc1nc(Cl)nc2c1ncn2[C@H]1C[C@H](O)[C@@H](CO)O1`, the AC50 is 21.1 µM (active).
Regarding `CC(COCC(C)OC(=O)c1ccccc1)OC(=O)c1ccccc1` (centres undefined), the result was inactive.
Take `CCCCCCC(CCCCCCCCCCC(=O)OCC(COC(C)=O)OC(C)=O)OC(C)=O` (centres undefined): the compound was called inactive.
Turning to `C=CCc1ccc(OC)c(OC)c1`, the result was inactive.
`CC(C)COC(=O)CCCCC(=O)OCC(C)C`: the outcome was inactive.
For the compound `S=c1[nH]c2ccccc2s1`, the result was inactive.
Regarding `Cn1cnc2c1c(=O)[nH]c(=O)n2C`, the outcome was inactive.
On to `C=CCCCCCCCCCCCC`, for which the call was inactive.
On to `O=C(O)c1[nH]n(-c2ccc(S(=O)(=O)O)cc2)c(=O)c1N=Nc1ccc(S(=O)(=O)O)cc1`, for which the compound was classed as inactive.
On the same count and under the same terms, as for `CCCCCCC(C=O)=Cc1ccccc1`, the entry is “inactive”.
As to `CN(C)C(=O)NC1(c2ccccc2)CCN(CCC[C@]2(c3ccc(Cl)c(Cl)c3)CCCN(C(=O)c3ccccc3)C2)CC1`, the call was inactive.
`CCCCC(CC)CO` (centres undefined): the compound was called inactive.
Turning to `COc1ccc(C(=O)Nc2nc3ccccc3c(NCc3ccccc3)c2C#N)cc1`, the AC50 was 14.4 µM (active).
Regarding `Cc1c(C)c2c(c(C)c1O)CCC(C)(COc1ccc(CC3SC(=O)NC3=O)cc1)O2` (centres undefined), the AC50 is 18.2 µM (active).
For `CCCCC(CC)COP(=O)(OCC(CC)CCCC)OCC(CC)CCCC` (centres undefined), the AC50 was 67.1 µM (active).
In the case of `O=C(Oc1ccccc1)c1cccc(C(=O)Oc2ccccc2)c1`, the result was inactive.
For `CC(C)c1cccc(C(C)C)c1NC(=O)NS(=O)(=O)c1cc(C(C)(C)O)co1`, the result was inactive.
Take `Cc1ccc(C(C)(C)C)c(O)c1`: the AC50 was 80.5 µM (active).
As to `Cc1cc(Cc2ccc(N)c(C)c2)ccc1N`, the AC50 was 66.7 µM (active).
Turning to `O=C(N[C@@H](c1ccccc1)[C@@H]1CCCCN1)c1cccc(C(F)(F)F)c1Cl`, the AC50 is 11.4 µM (active).
As to `CC(C)OC(=O)C(C)(C)Oc1ccc(C(=O)c2ccc(Cl)cc2)cc1`, the AC50 is 7.72 µM (active).

Source of the values: PubChem BioAssay (EPA / NIEHS).
